Assay results: the supplement of paper PMC6555819

tested on: VDR:RXRa (NR concentration 270 nM, RXRa partner concentration 90 nM); test: PBM binding z-score (relative to random genomic background probes); higher = stronger binding; sequences stand for … in GC…GCGATTGACAGCGTAGAATGAAGG
Description: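 Protein-binding microarray (Agilent 4x180K custom design, double-stranded 60-nt probes: 5' GC cap, 34-nt variable region, 24-nt constant primer region; full probe sequence given). Purified or IVT nuclear receptor:RXRα heterodimers (3:1 NR:RXRα, mostly 270:90 nM) or homodimers were incubated for 1 h in PBS with 2% milk and no ligand, then detected with Alexa488 antibodies. Fluorescence from o1-orientation probes (~5 replicates averaged) was converted to z-scores against 500 random hg19 background probes. Variable regions are seed direct-repeat (DR0–DR5) sites, all their single-nucleotide variants and half-site ablations.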

| Sequence | PBM binding z-score |
| --- | --- |
| ATCTAAAGGTCGAGGTGAGTATAGAGAAAGGGAA | 3.08 |
| TCTGCTAGGTCAACGATAGTCAGCTAATCTGCTA | 1.24 |
| CAAACTAGGTCACAGAGGTCATAGTCCGTGCGTA | 8.31 |
| TCTTGTAGATCAATAGAGGTCAAGAAAGTGCGCT | 4.77 |
| ATACCAAGGTGATCGTGAGGTCCTTGATACTAAC | 0.32 |
| ACTATAAGTTGACTTAGGGCAACCGATACGACGC | 0.769 |
| TTACCAAGGTGAGCTGAGGTCATTGATCCAACTC | 5.79 |
| ATATGTAGGTTAGCGGGTCATTCAGTTTGCGCAT | 4.74 |
| AGAATGAGGTTACCAAAGATGAGGGAAACGCTTG | 1.03 |
| CAAACTAGGTTACCGGAAGGTCAAAGTCCGCATG | 4.16 |
| TAGCCTAGGTCATTAGGCCAGTATAGTACGCATC | 1.69 |
| CCGACTGGGGCATAGGGTTACCATAAGCCAGCCC | 0.304 |
| ACTATTAGATGACTTAGGGCAACCGATACGACGC | 0.293 |
| GCATATAGATAATACAAGGTGAAAGTCCGATTGT | 0.152 |
| TGTCACAGTTCAAAGGTAACGTAAGTATCCACAC | 3.28 |
| GCGACTGGGGCATCAGCAGGTTTCCATAACTTAA | -0.402 |
| ATCGCTAGGTAAGACTCAGTTCAGTGAAGAACGC | -0.0263 |
| GCGACAGGGGCAAAGCAGGTTACCATAAGGTTGG | 0.898 |
| ACTAACAGGCCAAGTTTGGGTCACTCAAACAAAG | 0.973 |
| AGACTGAGGTTATACGTAGATCAGGGAAGAAAGT | 1.42 |

| Sequence | PBM binding z-score |
| --- | --- |
| ACTCTGAGGACAAAGGTCAGAGCTACGCCAGTGA | 3.49 |
| AGAACGAGGGCAATGAGTTGTTAGCACGGGTGGC | 4.09 |
| CCGACTGGGGCAAAGGTTACCAGACTCAGTACGA | 1.64 |
| GCTCAGAGGACAAGGTCAGAGCTTTGTCCGTAGA | 1.69 |
| ATCTCTAGGGAAAGATAGTTCAGTGAATGCAAAT | 0.156 |
| GCAAATAGGTAATACAAGGTGAAAGTCCGATTGT | 0.551 |
| ACAGACAGATGAGTGAAGGTAACTCAGCTGGACG | -0.157 |
| CGTCCAAGGTCATAGGAGGTAAGTGAAGACAGAT | 4.61 |
| ATCGAAAGGTCGTGAGGTTAGTATACAGAAAGGC | 4.66 |
| GCGACTGGGGCAAAGCAGGTCACCATAAGGTTGG | 2.52 |
| CGTCCTAGGTCAGCAGGTCAGTGAAAGCGACGTG | 2.07 |
| CGAACTTGGTCATCCAGGACAGTGAATACATTGA | 1.59 |
| CCTACTGGGCCATTCAGAGGTCATTGCTCATATG | 3.84 |
| GCATAAAGGTAATACAAGGTGAAAGTCCGATTGT | 1.05 |
| ACTAGTTGGTCGGCTGAGGTCACACACAATTCGG | 3.94 |
| AATACAGGGTCACTAGGCCAGTGTAGGTACGAAT | 4.26 |
| TGACCAAGGTGAAAGGTCGTTGATGCACGCCTTG | 2.96 |
| GTGCCAAGGTGAATAGGTCGTTGATGAGTAGGCG | 0.576 |
| TCTTGTAGATCAAAAGTTAAGAAAGCCGAAGCCT | 0.386 |
| TCTGCTAGGTCAACCATGGTCAGCTAATCTGCTA | 2.27 |
